The subject of the test is MDA-MB-468 breast. Briefly: NCI-60 one-dose screen, 48 h (100 = growth as untreated, 0 = no growth, -100 = all killed). To be noted: 10 µM unless noted.

This note sets out measurements from PubChem BioAssay (NCI).

The structures appear in SMILES notation. Compounds without any hit were thinned out: in the full panel of roughly 83,000, 20% have a hit.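 Single-dose data. Exposure time 48 hours. Values below 10 considered active.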 A number with no mark means an inactive call. Calls of active or inactive are those of the source.

As for `Cc1cc(Cl)ccc1NC(=O)/C(Cl)=C1/Sc2ccccc2NC1=O`, the growth is 95.1%.
The result for `COc1cccc2cc(-c3cc4ccccc4[nH]3)/c(=N\NC(=O)c3ccc(Cl)cc3)oc12` reads -2.01% (active).
For `CCN1C(=S)N(c2ccccc2)C2NC(=S)N(/N=C/C=C/c3ccccc3OC)C21` (centres undefined), the growth was 6.55% (active).
The result for `CCN(CC)CCNC(=O)c1c(C)[nH]c(/C=C2\C(=O)Nc3ccc(F)cc32)c1C` reads -56.4% (active); that for `Cc1c(Cl)cccc1C(=O)Nc1nc2c(s1)CN(C(=O)c1ccc(C(F)(F)F)cc1)CC2`, 17.7%; that for `Cc1cc(=O)n2nnc3cc(C(F)(F)F)ccc3n12`, 122%.
Take `COc1c(B(O)O)cc(F)cc1-c1nc2ccc3[nH]ncc3c2c2c1CCCC2`: the growth was -4.35% (active).
For `CCOC(=O)C1=C(c2ccccc2)N=C2N(c3ccccc3)N=C(C(C)=O)N2C1c1ccc(F)cc1` (centres undefined), the growth is 93.2%.
For the molecule `COc1ccccc1S(=O)(=O)Nc1ccc2c3c(cc(CCC(=O)NCCCCNc4cccc5c4C(=O)N(C4CCC(=O)NC4=O)C5=O)cc13)C(=O)N2C` (centres undefined), the growth was -35.5% (active).
Turning to `CCOC(=O)CC1CSC(c2cccc(Cl)c2)=N1` (centres undefined), the growth was 108%.
The figure for `CN1CCN(c2ccc3c(c2)nc(NNC(=O)c2ccncn2)c2cccn23)CC1` is 19.7%; for `CC(=O)OC(C)C(=O)NCC(C)O` (centres undefined) it is 105%; for `c1n[nH]cc1-c1nc2ccc3[nH]ncc3c2c2c1CCCC2` it is 15.2%.
The result for `Brc1ccc2[nH]cc(-c3nc(-c4c[nH]c5ccncc45)cs3)c2c1` reads -71.4% (active).
